Screens as filed in PubChem BioAssay.
Rows were chosen to be rich in hits. Some 4.5% of all compounds tested hit in one or more screens of this group.
BJeLR viability – kills HRASV12-expressing BJeLR cells; BJeLR (HRASV12) viability, CellTiter-Glo ATP luminescence, 48 h; inhibition, % (concentration not given with the values); hit rate 0.17% among 300,000; AID 1554; in the data active = inhibition above about 50%
PfHsp40 rescue – rescue of PfHsp40-mediated yeast toxicity | S. cerevisiae expressing PfHsp40, growth rescue, ATP luminescence | growth rescue, % at 12.5 µM | hit rate 0.68% among 340,000 | AID 504582; in the data active = growth rescue above about 28%, passing the limit was not always enough;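 note: yeast W303a lacking pdr1 and pdr3 grown in galactose medium; growth measured after three days at 30 °C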
FBA Mtb inh – inhibitors of M. tuberculosis fructose-bisphosphate aldolase; P9WQA3; purified M. tuberculosis FBA, fluorescence read-out; inhibition, % at 1 µM; hit rate 2.3% among 360,000; AID 588726; in the data active = inhibition above about 27%
Target sequence (P9WQA3 whole entry, looked up): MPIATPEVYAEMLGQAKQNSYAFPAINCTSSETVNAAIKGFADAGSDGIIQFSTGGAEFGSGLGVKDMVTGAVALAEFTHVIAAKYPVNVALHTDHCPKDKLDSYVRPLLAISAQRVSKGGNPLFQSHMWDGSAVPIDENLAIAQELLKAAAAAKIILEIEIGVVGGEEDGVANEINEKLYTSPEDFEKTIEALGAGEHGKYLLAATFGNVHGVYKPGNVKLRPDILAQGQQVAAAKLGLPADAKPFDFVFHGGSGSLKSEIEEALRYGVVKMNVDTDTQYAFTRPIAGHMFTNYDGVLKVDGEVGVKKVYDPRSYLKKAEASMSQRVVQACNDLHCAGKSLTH
GDH-TPI inh – inhibits GDH-TPI coupling enzymes, artifact for Mtb FBA screen | GDH-TPI coupled enzyme counterscreen, NADH absorbance | inhibition, % at 4.8 µM | hit rate 1.2% among 360,000 | AID 588335; in the data active = inhibition above about 30%
PrPC TRFRET – inhibitors of human cell surface prion protein PrPC; TR-FRET read-out; hit rate 0.43% among 370,000; inhibition, % at 13.8 µM; P04156; AID 720596; in the data active = inhibition above about 24%
PrP UTR inh – suppresses PrP 5' UTR mRNA reporter expression. cell-based PrP 5' UTR mRNA reporter, plate reader. inhibition, % (no concentration beside the values). hit rate 0.35% among 340,000; in the data active = inhibition above about 52%
Each line names hits and unclear results; the compound was inactive in the other large screens.

C=CCN1[C@H](CO)[C@H](c2ccc(Br)cc2)[C@@H]1C#N	none (no result: BJeLR viability, PfHsp40 rescue, FBA Mtb inh, GDH-TPI inh, PrP UTR inh)
Cc1ccc(NC(=O)c2cc3nc(C)cc(C)n3n2)cc1	PfHsp40 rescue 47.5
COc1c2c(cc3oc(=O)ccc13)OC(C)(C)C=C2	none
CC(N)=Nc1ccc([N+](=O)[O-])cc1	none
COc1ccc(CN(C)C(=O)COC(=O)c2ccc(-c3ccccc3)cc2)c(OC)c1OC	PfHsp40 rescue 68 (no result: BJeLR viability)
COc1ccc(N(C(=O)c2ccncc2)S(=O)(=O)c2ccc(Cl)cc2)cc1	PfHsp40 rescue 141 (no result: PrPC TRFRET)
COc1ccc(/C=N/NS(=O)(=O)c2ccc(C)cc2)cc1OC(=O)c1ccccc1	FBA Mtb inh 128.5
CCOC(=O)c1sc(NC(=S)NC(=O)c2ccco2)nc1C	GDH-TPI inh 35
COc1ccc(-c2c(C)c3ccc(O)cc3oc2=O)cc1	FBA Mtb inh active
Cc1c(C(=O)O)cccc1-n1c(C)cc(/C=N/NC(=O)c2cc3ccccc3o2)c1C	GDH-TPI inh 39
